What was measured:
Test in all cases: log2 ratio of Biotin-Ahx-Ub-VS probe labelling (fragment/DMSO); higher = less target engagement (more negative = stronger competition), active = hit call of the paper (q ≤ 0.05, log2 ratio ≤ -1)
Conditions in all cases: compound concentration: 200 uM; treatment time: 3 h
USP42 = target: T1, USP42 (UniProt Q9H9J4)
T1 sequence (whole entry): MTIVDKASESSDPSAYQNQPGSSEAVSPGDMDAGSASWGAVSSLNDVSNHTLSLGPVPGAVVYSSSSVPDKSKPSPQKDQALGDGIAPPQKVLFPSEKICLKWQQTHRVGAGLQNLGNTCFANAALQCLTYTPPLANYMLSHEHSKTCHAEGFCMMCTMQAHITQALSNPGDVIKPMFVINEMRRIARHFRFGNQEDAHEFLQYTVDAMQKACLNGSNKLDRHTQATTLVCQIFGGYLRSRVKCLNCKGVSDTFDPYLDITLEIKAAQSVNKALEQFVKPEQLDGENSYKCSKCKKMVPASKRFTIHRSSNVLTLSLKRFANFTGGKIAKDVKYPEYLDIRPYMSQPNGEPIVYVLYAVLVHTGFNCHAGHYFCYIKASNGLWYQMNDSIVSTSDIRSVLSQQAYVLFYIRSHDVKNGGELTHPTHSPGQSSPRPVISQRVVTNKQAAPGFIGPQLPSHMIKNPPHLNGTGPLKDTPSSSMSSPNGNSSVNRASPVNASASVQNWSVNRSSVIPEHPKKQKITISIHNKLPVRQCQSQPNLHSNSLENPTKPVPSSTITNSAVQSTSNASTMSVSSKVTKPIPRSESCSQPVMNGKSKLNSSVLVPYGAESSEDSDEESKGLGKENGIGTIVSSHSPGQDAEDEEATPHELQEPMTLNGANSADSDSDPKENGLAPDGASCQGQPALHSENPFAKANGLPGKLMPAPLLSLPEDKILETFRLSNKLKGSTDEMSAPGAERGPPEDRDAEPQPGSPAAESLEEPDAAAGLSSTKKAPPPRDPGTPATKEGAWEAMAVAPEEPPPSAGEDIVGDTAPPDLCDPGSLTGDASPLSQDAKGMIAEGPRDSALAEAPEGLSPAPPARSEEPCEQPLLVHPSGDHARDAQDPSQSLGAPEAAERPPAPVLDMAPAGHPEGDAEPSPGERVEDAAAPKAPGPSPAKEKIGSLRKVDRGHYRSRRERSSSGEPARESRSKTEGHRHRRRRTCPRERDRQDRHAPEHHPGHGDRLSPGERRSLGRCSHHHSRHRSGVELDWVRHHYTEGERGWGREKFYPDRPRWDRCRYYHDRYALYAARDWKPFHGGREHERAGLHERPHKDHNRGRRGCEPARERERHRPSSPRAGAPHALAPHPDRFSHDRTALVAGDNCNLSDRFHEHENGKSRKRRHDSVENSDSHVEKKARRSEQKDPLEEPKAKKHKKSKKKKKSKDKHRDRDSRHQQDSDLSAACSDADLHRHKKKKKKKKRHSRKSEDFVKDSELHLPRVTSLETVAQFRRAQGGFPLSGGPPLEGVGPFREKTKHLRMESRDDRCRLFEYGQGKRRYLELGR
Summary of the method: (§1)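 HEK293T lysate (495 µg per sample, in Tris/CHAPS/IGEPAL buffer with protease inhibitors) was exposed in triplicate for 3 h to fragment at 200 µM or to vehicle, then to Biotin-Ahx-Ub-VS at 0.5 µM final for 1 h. Labelled DUBs were enriched on NeutrAvidin, digested with LysC and trypsin, and analysed by diaPASEF LC-MS/MS. Spectronaut label-free quantities were normalised to the global median, and values are average log2 ratios of fragment over vehicle from an unpaired t-test. Only proteins with ≥2 unique peptides were used.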

USP46 = USP46 (UniProt P62068)
Chain of USP46 (P62068 whole entry): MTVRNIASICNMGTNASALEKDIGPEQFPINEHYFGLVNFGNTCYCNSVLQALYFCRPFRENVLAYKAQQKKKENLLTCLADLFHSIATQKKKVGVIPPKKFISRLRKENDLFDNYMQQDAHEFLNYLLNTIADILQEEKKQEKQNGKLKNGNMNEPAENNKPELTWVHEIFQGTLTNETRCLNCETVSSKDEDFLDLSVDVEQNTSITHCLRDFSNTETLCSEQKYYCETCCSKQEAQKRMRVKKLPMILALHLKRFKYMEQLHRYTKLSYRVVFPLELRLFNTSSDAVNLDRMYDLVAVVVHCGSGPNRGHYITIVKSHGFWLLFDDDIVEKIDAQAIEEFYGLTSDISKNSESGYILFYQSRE
Summary of the method: as §1

USP47 = target: T2, USP47 (UniProt Q96K76)
T2 sequence (whole entry): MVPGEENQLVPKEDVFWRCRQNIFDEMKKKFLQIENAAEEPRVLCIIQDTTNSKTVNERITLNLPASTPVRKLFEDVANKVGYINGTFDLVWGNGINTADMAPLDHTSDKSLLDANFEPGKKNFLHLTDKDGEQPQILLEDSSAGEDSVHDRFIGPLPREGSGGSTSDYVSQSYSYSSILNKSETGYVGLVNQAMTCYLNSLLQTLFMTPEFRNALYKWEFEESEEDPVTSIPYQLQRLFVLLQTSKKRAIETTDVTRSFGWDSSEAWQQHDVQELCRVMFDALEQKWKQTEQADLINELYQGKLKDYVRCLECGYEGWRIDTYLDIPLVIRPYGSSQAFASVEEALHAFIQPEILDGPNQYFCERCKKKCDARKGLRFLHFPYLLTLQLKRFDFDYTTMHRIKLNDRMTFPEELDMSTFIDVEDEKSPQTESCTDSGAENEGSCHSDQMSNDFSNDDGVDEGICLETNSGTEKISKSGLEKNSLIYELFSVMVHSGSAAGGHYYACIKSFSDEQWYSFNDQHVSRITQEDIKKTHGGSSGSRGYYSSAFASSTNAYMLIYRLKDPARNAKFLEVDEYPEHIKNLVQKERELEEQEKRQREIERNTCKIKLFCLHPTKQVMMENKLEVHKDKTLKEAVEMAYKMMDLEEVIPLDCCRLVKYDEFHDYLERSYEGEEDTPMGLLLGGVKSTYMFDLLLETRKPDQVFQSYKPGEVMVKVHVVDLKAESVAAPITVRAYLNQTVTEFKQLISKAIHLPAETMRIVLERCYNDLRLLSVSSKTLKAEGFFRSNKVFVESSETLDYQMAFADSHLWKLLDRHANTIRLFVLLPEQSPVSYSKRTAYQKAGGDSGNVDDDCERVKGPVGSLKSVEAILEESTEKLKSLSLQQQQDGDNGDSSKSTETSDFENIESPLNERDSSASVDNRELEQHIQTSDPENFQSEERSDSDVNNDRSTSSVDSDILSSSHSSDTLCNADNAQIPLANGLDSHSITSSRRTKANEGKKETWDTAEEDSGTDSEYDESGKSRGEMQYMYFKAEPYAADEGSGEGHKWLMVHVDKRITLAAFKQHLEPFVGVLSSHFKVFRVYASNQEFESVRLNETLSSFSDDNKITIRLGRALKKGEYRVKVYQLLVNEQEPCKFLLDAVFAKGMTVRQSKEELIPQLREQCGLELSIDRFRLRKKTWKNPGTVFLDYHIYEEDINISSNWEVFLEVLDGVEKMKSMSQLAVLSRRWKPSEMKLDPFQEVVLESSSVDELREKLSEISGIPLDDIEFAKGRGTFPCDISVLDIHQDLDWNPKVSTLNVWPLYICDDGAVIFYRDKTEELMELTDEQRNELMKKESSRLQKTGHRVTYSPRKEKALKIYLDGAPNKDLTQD
Summary of the method: as §1

USP48 = target: T3, USP48 (UniProt Q86UV5)
T3 sequence (whole entry): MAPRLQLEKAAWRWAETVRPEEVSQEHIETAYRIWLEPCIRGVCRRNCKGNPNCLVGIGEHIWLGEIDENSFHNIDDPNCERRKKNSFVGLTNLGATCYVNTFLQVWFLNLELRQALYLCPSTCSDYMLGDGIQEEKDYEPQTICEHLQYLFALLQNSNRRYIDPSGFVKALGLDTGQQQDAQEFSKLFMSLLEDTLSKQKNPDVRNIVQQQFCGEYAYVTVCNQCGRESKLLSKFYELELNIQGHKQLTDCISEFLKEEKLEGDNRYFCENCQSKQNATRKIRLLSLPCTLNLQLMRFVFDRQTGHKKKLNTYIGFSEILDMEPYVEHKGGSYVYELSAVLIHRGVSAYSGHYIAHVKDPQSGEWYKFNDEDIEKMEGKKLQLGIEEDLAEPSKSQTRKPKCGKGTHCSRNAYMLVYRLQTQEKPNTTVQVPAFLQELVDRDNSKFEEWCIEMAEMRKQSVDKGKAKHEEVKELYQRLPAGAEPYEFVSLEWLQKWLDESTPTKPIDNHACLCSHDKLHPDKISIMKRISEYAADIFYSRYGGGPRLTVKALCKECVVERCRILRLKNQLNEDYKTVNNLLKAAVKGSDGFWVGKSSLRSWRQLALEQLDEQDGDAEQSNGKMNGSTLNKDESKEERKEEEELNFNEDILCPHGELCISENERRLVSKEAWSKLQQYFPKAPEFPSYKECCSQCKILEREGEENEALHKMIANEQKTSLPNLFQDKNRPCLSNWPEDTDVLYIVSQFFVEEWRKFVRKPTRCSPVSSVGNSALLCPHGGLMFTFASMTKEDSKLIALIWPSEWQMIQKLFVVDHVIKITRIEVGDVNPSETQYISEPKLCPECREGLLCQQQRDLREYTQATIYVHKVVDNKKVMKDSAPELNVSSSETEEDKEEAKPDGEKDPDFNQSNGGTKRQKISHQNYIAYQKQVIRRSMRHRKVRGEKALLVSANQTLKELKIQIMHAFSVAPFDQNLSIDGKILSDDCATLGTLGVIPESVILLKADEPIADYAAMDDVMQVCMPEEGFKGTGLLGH
Summary of the method: as §1

USP5 = target: T4, USP5 (UniProt P45974)
T4 sequence (whole entry): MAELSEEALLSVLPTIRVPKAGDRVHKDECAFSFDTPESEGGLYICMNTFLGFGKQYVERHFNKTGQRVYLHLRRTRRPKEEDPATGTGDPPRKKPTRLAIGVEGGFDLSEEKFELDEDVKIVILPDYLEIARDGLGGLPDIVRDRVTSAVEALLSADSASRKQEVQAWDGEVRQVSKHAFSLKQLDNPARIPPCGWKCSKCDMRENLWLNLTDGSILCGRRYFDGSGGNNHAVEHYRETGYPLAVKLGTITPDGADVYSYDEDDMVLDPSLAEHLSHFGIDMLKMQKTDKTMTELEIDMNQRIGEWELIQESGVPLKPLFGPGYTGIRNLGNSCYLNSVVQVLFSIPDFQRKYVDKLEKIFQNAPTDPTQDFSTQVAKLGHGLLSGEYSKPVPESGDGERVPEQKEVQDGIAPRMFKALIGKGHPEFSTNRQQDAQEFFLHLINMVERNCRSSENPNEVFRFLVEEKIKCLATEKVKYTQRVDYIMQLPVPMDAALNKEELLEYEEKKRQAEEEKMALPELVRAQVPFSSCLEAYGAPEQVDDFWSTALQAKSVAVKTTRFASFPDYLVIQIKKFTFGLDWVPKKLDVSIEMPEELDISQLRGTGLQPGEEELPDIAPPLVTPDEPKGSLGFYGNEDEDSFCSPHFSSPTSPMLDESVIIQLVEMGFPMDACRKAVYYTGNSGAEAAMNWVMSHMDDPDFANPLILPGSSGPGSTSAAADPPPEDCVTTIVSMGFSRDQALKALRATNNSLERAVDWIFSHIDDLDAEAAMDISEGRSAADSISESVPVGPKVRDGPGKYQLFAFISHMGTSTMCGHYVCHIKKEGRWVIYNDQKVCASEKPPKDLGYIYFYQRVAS
Summary of the method: as §1

USP54 = USP54 (UniProt Q70EL1)
Chain of USP54 (Q70EL1 whole entry): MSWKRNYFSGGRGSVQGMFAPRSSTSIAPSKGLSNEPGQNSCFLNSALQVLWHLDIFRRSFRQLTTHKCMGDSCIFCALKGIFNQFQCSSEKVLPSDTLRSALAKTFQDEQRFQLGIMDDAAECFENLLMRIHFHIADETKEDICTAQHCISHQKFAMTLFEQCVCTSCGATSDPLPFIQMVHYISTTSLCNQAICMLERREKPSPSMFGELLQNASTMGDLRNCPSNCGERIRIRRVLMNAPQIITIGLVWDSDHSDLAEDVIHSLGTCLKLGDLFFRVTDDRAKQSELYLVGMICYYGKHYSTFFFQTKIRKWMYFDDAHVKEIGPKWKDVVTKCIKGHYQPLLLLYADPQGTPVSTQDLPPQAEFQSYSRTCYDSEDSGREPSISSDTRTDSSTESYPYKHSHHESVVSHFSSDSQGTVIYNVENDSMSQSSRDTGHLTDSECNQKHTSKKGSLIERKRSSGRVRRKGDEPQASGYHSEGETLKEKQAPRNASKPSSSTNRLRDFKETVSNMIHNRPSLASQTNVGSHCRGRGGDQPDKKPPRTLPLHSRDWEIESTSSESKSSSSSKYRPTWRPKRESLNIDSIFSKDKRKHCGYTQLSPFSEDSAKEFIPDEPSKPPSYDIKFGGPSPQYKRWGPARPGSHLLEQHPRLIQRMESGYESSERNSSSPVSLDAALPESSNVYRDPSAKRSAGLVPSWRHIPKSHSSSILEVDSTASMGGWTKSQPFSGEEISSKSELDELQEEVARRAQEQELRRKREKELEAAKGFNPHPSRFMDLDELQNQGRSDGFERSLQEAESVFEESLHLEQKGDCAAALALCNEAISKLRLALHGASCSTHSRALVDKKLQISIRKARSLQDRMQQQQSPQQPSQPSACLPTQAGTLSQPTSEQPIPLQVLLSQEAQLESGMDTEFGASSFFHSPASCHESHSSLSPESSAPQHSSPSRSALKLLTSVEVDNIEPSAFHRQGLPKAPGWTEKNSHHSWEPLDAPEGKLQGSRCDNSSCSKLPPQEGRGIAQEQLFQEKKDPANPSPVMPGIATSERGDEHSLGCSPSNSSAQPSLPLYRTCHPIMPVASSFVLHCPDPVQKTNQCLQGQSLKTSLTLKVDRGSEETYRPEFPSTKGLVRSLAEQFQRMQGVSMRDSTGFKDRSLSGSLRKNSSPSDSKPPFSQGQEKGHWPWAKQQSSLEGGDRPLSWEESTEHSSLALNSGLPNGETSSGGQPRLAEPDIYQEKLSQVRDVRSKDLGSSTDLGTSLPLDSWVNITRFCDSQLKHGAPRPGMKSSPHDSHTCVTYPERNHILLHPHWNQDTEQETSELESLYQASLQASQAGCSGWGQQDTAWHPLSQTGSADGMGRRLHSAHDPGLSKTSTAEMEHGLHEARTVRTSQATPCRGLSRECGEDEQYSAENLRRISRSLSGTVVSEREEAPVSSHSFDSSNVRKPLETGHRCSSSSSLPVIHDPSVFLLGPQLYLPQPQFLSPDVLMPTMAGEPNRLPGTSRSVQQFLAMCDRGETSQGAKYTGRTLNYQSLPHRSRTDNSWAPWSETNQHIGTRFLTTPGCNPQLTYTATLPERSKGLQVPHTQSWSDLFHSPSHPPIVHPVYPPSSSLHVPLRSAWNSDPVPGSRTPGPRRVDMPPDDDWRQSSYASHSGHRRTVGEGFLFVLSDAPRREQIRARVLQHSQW
Summary of the method: as §1

USP7 = USP7 (UniProt Q93009)
Chain of USP7 (Q93009 whole entry, looked up): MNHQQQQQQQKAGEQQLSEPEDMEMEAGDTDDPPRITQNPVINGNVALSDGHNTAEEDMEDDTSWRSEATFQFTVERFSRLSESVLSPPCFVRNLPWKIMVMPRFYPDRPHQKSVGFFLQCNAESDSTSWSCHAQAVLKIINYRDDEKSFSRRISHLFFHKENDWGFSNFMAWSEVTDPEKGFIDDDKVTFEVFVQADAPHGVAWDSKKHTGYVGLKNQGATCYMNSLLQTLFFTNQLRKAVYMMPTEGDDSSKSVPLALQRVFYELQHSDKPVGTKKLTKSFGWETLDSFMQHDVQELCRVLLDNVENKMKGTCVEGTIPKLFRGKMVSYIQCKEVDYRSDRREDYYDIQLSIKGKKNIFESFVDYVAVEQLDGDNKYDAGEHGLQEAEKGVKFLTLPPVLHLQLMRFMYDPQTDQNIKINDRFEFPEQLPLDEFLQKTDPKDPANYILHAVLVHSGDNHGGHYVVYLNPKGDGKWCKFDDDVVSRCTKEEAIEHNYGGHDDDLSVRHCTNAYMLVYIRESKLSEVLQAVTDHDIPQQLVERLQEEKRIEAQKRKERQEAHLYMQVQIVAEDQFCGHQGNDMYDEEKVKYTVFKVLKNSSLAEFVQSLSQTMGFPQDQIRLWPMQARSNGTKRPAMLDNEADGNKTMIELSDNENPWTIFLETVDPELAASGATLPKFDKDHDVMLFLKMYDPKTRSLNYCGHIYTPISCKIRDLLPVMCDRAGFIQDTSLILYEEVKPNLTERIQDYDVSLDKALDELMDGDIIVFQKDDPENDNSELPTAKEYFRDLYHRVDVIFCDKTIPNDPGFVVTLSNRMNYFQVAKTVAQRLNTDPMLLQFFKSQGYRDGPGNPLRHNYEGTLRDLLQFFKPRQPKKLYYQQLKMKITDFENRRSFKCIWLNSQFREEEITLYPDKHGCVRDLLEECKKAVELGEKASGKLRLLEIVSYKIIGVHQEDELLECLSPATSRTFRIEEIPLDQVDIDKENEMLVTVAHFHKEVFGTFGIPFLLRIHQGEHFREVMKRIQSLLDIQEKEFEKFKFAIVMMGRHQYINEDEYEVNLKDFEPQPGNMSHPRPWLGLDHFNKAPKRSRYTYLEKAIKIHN
Summary of the method: as §1

USP8 = target: T5, USP8 (UniProt P40818)
T5 sequence (whole entry): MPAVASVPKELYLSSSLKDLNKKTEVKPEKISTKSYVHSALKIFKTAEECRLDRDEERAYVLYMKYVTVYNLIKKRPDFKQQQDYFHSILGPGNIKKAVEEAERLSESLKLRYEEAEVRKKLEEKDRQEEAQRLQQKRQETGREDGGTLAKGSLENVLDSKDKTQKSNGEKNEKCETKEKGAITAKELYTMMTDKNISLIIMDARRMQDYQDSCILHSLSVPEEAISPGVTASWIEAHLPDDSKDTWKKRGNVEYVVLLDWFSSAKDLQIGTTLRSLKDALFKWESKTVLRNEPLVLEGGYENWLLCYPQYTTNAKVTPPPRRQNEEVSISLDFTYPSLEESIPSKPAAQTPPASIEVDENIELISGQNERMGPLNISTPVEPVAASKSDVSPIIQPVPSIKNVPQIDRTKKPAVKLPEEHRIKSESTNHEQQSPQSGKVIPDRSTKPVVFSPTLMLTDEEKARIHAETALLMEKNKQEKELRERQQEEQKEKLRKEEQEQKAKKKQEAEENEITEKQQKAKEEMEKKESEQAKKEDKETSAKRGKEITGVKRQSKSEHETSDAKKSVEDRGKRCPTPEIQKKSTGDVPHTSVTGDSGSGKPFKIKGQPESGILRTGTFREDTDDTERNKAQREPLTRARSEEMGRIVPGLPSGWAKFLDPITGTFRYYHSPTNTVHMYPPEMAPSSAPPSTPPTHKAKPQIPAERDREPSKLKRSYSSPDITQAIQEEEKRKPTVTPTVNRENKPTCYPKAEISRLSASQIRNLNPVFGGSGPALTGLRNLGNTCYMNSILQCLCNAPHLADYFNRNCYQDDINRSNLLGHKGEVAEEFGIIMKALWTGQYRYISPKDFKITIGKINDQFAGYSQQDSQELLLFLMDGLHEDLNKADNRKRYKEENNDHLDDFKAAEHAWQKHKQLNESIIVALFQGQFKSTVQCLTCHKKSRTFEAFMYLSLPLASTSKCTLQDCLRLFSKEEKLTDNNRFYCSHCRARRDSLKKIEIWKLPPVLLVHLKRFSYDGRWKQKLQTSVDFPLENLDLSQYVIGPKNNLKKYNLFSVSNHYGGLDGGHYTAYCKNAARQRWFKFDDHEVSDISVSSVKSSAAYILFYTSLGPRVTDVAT
Summary of the method: as §1

USP9X = USP9X (UniProt Q93008)
Summary of the method: as §1

UniProt O00487 = target: UniProt O00487
Chain of UniProt O00487 (O00487 whole entry): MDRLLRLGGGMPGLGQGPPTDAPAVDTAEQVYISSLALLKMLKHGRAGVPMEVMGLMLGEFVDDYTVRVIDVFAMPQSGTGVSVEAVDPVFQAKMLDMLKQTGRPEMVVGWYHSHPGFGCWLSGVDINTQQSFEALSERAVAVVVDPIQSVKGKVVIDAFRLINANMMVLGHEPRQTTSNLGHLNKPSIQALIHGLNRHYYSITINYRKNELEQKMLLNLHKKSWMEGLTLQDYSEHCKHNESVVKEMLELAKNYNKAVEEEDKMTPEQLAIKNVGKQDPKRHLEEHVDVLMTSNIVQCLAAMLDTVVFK
Summary of the method: as §1

Measured: log2 ratio of Biotin-Ahx-Ub-VS probe labelling

CC(NC(=O)CCl)c1ccc2[nH]ncc2c1 (stereo not given)
inactive: USP42 0.605 | USP46 -0.239 | USP47 0.0542 | USP48 -0.411 | USP5 -0.557 | USP54 0.532 | USP7 -0.578 | USP8 -0.403 | USP9X -0.429 | UniProt O00487 -0.121
